Many of the other results were omitted from the sample, so hits are more common in it than they were.
Tg IFNy HTS: T. gondii growth inhibition with IFN-gamma, primary screen, cell-based; Toxoplasma gondii growth in IFN-gamma-treated host cells; stronger effect = lower value; activity change, negative = inhibition, % (test concentration not listed); 3.8% of 69,000 active; AID 1259416, 2018; in the data active means activity change below about -70%, passing the limit was not always enough;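 further: host cells are HeLa cells infected with Toxoplasma gondii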
The depositor's hits bear a star; ! = not confirmed by another sample.

What do the screens show for `O=C(CN1C(=O)CCc2cc(Br)ccc21)NCc1cccnc1`?
Tg IFNy HTS: 2

Results for Cc1occc1C(=O)N1CCc2ncnc(C3CCOC3)c2CC1 (stereo not given) ?
Tg IFNy HTS: -33

How did C#C[C@]1(O)CCC2C3CCC4=C(CCC(=O)C4)C3CC[C@@]21C (stereo not given in full) do in these assays?
Tg IFNy HTS: -80*

What do the screens show for `NC(=O)N1CCO[C@]2(CCC[C@@H]2COCc2ccccn2)C1`?
Tg IFNy HTS: 1

How did CCOC(=O)c1nc(N(C)c2ccccc2C)c2ccccc2n1 do in these assays?
Tg IFNy HTS: -18

What do the screens show for `CNC(=O)C1CC2(CCN(C(=O)c3csnn3)CC2)c2ccccc21` (stereo not given)?
Tg IFNy HTS: -9

Results for COc1ccccc1NC(=O)C(=O)NCCc1sc(-c2ccc(F)cc2)nc1C ?
Tg IFNy HTS: -6

Results for COc1cc2c(cc1-c1c(-c3ccccc3)ncn1Cc1ccon1)CCC2 ?
Tg IFNy HTS: -16

How did CSc1sc(-c2nc(C)cs2)c(C)c1-c1ccn[nH]1 do in these assays?
Tg IFNy HTS: -86*

What do the screens show for `COc1ccc(C(=O)NCCc2csc(-c3ccc(F)cc3)n2)cc1`?
Tg IFNy HTS: -13

What do the screens show for `COc1ccc(NC(=O)c2nnn(Cc3nc(-c4ccc(Cl)cc4)oc3C)c2C)cc1OC`?
Tg IFNy HTS: -21

Results for COc1ccc(C(=O)N2CCC(c3nc(C(=O)N4CCCC4)c(C)o3)CC2)cc1OC ?
Tg IFNy HTS: 41

What do the screens show for `Cc1oc(-c2ccc(OC(C)C)cc2)nc1CSc1nc2c(=O)[nH]cnc2n1-c1ccccc1`?
Tg IFNy HTS: -69

How did CCc1oc(C(N)=O)cc1CN1CCC=C(CN(C)C(C)=O)C1 do in these assays?
Tg IFNy HTS: -4

What do the screens show for `CCc1nc(N)nc(N)c1-c1ccc(Cl)cc1`?
Tg IFNy HTS: -95*

What do the screens show for `COc1ccc(NC(=O)CN2CCC3(CC2)N=C(c2cccc(F)c2)C(=O)N3)cc1Cl`?
Tg IFNy HTS: -29

What do the screens show for `CC12C=CCC1C1CCC3CC(=O)CCC3(C)C1CC2` (stereo not given)?
Tg IFNy HTS: -3

Results for O=C(CN1CCN(c2nccc(N3CCCC(O)C3)n2)CC1)N1CCCC1 (stereo not given) ?
Tg IFNy HTS: 1

Results for C[C@@H]1CN([C@@H](C)CO)C(=O)Cc2cc(NC(=O)C3CCCCC3)ccc2O[C@H]1CN(C)Cc1ccc(Cl)c(Cl)c1 ?
Tg IFNy HTS: -33

How did C[C@H](CO)N1C[C@H](C)[C@@H](CN(C)C(=O)c2cc(-c3ccccc3)on2)OCc2cnnn2CCCC1=O do in these assays?
Tg IFNy HTS: 66

Results for C[C@H]1CN([C@@H](C)CO)C(=O)CCCn2nncc2CO[C@H]1CN(C)Cc1cccc(C(F)(F)F)c1 ?
Tg IFNy HTS: -106*

How did c1cc(C2CCN(c3ncnc4c3CCNC4)CC2)ccn1 do in these assays?
Tg IFNy HTS: -11

Results for CO[C@@H]1CN(C)C(=O)c2ccc(NC(=O)Nc3cc(F)ccc3F)cc2OC[C@H](C)N(C(=O)c2ccccn2)C[C@@H]1C ?
Tg IFNy HTS: 2

What do the screens show for `COC(=O)Nc1nc2ccc(C(=O)c3ccccc3)cc2[nH]1`?
Tg IFNy HTS: -79*

Results for C=CCOCC1CN(C(=O)COCC)Cc2nccn2C1 (stereo not given) ?
Tg IFNy HTS: -8

What do the screens show for `COCCC(=O)N1CCC2(CCOC2)C1` (stereo not given)?
Tg IFNy HTS: -16

Results for Oc1c(Cl)cc(Cl)cc1Sc1cc(Cl)cc(Cl)c1O ?
Tg IFNy HTS: -84*!

Results for CN(C)C(=O)CN1Cc2ccnn2CC(COCc2cccnc2)C1 (stereo not given) ?
Tg IFNy HTS: 2

Results for c1nc(N2CCC3(CCCO3)CC2)c2[nH]cnc2n1 ?
Tg IFNy HTS: 13

Results for CCN1c2cc(C)ccc2-n2cccc2C12CCN(S(=O)(=O)c1ccc3c(c1)CCCC3)CC2 ?
Tg IFNy HTS: -81*

Results for Cc1nc(CN2CCc3c(COCCN(C)C)cncc3C2)cs1 ?
Tg IFNy HTS: -10

Results for OC(c1ccccc1)C1CCN(CCc2ccccc2)CC1 (stereo not given) ?
Tg IFNy HTS: 18

What do the screens show for `Cc1oc2c(c1C(=O)Nc1cccc(OCCN3CCOCC3)c1)CCCC2`?
Tg IFNy HTS: 40

What do the screens show for `C[C@H](CO)N1C[C@H](C)[C@H](CN(C)C(=O)Nc2cccc3ccccc23)Oc2ncccc2C1=O`?
Tg IFNy HTS: -119*

How did O=C(Nc1ccncc1)C12CC3CC(CC(C3)C1)C2 do in these assays?
Tg IFNy HTS: -47

Results for O=C(c1ccc2c(c1)OCO2)N1CCCCC1 ?
Tg IFNy HTS: -4

Results for CCOC(=O)c1cnc2ccc(C(=O)OC)cc2c1Nc1ccc(C(=O)O)cc1 ?
Tg IFNy HTS: -47

Results for C[C@H](CO)N1C[C@H](C)[C@H](CN(C)Cc2ccncc2)OCCCC[C@H](C)Oc2ccc(NS(=O)(=O)c3ccc(Cl)cc3)cc2C1=O ?
Tg IFNy HTS: -55

Results for O=C(Nc1cccc(Cl)c1)c1ccccn1 ?
Tg IFNy HTS: 221

What do the screens show for `COc1ccc(Cl)cc1S(=O)(=O)Nc1ccc(-c2nc(-c3ccc(C)c(C)c3)co2)cc1`?
Tg IFNy HTS: -32

How did CCN1CCN(C(=O)Cn2nc(C)nc2C)C(Cc2cccc(-c3cccs3)c2)C1=O (stereo not given) do in these assays?
Tg IFNy HTS: -23

What do the screens show for `CN1CCN(c2cc(C(F)(F)F)ccn2)CC1C(=O)O` (stereo not given)?
Tg IFNy HTS: -4

Results for COc1cc(Nc2nc(-c3nnc(-c4cccc(C)c4)o3)nc3ccccc23)cc(OC)c1 ?
Tg IFNy HTS: -130*

How did O=C(NC1CCCCCC1)C1CC(=O)N(CCc2c[nH]c3ccc(Cl)cc23)C1 (stereo not given) do in these assays?
Tg IFNy HTS: 48

How did O=C(Nc1cccc(-c2cc3ccccc3oc2=O)c1)c1ccc(Br)o1 do in these assays?
Tg IFNy HTS: 23

What do the screens show for `Cc1nnc(-c2ccc(C(C)N3CCCCC3)cc2)s1` (stereo not given)?
Tg IFNy HTS: 1

Results for Cc1cc(=O)[nH]c(SC(C)C(=O)N2CCc3c(ncnc3N(C)C)C2)n1 (stereo not given) ?
Tg IFNy HTS: 4

How did CCN(CC)C1CCN(c2nc(-c3ccccc3)nc3c2CCC3)C1 (stereo not given) do in these assays?
Tg IFNy HTS: -11

How did CCOc1ccccc1NC(=O)c1nc(Nc2ccccc2)c2ccccc2n1 do in these assays?
Tg IFNy HTS: -82*

What do the screens show for `CCN1C(=O)CCc2cc(NS(=O)(=O)c3cccc(Br)c3)ccc21`?
Tg IFNy HTS: 47

How did CCc1nc(C)c(C(=O)N(C)Cc2ccc3nsnc3c2)o1 do in these assays?
Tg IFNy HTS: -3

Results for Cc1ccc(NC(=O)CN2C(=O)CCc3cc(S(=O)(=O)N4CCC(C)CC4)ccc32)cc1C ?
Tg IFNy HTS: -99*

What do the screens show for `COc1cncc(-c2ccc(F)c(CO)c2)c1`?
Tg IFNy HTS: -2

What do the screens show for `COc1ccc(CC(=O)N2CCc3c([nH]c4ccccc34)C2c2ccc(SC)cc2)cc1` (stereo not given)?
Tg IFNy HTS: 299

Results for CCN(CC)CCN(Cc1ccc(-c2ccc(C(F)(F)F)cc2)cc1)C(=O)Cn1c(SCc2ccc(F)cc2)nc(=O)c2c1CCC2 ?
Tg IFNy HTS: -76*

Results for Cc1noc(CN2CCOc3c(O)cc(-c4ccc(C)s4)cc3C2)n1 ?
Tg IFNy HTS: 0
